# Compounds with a hit are over-represented: about 9.9% of the library has one in this group of screens.
# Tau fibril ThT = qHTS for Inhibitors of Tau Fibril Formation, Thioflavin T Binding; Microtubule-associated protein tau (Homo sapiens), P10636; recombinant tau K18 P301L, heparin-induced fibrillization, ThT fluorescence; Potency, µM (titrated, usually from 57.4 µM), actives largely listed as inhibitors; hit rate 2.1% among 270,000; further: nearly all actives have a fitted effect of over 55% in size
# Target sequence (P10636 561-689 P618L limits assumed): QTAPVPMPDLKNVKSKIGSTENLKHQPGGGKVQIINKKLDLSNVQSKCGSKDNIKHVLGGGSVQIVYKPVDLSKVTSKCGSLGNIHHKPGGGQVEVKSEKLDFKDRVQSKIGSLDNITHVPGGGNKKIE
#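 Tau K18 P301L fragment (15 uM unlabeled plus 0.24 uM Alexa 594-labeled) in 100 mM sodium acetate pH 7 with compound, fibrillization induced by 20 uM heparin for 6 hr at 37 C. Thioflavin T (30 uM) added, fluorescence read after 1 hr (ex 450, em 510 nm).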
# Tau FP inhib = qHTS for Inhibitors of Tau Fibril Formation, Fluorescence Polarization; Microtubule-associated protein tau (Homo sapiens), P10636; K18 P301L tau heparin fibrillization, Alexa594 FP, 6 h; Potency, µM (highest dose often 57.7 µM), hits mostly inhibitors; hit rate 0.39% among 280,000; further: nearly all actives have a fitted effect of over 55% in size
#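 Heparin (20 uM) drove fibril formation of recombinant tau K18 P301L, 15 uM unlabeled with 0.24 uM Alexa 594 label, for 6 hr at 37 C in 100 mM sodium acetate pH 7. Fluorescence polarization (555/632 nm) read 1 hr after 30 uM ThT.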
# KDM4E inh = qHTS Assay for Inhibitors of Human Jumonji Domain Containing 2E (JMJD2E); Lysine-specific demethylase 4E (Homo sapiens), B2RXH2; JMJD2E catalytic domain, FDH-coupled NADH fluorescence (FDH is formaldehyde dehydrogenase); Potency, µM (highest dose often 57.1 µM), most hits filed as inhibitors; hit rate 1.6% among 230,000; AID 2147, 2009; active means well fitted inhibition curve with a large enough effect, not every such curve was filed as active; inconclusive means small, poorly fitted or top-dose-only effect, or another doubt; inactive means no such curve, though single readings can be large or run the other way; further: nearly all actives have a fitted effect of over 50% in size
# ALDH1A1 inh = qHTS Assay for Inhibitors of Aldehyde Dehydrogenase 1 (ALDH1A1). Purified ALDH1A1, NADH fluorescence, propionaldehyde substrate. hit rate 7.3% among 220,000. Potency, µM (series often up to 75.3 µM), usual class: inhibitors; active means well fitted inhibition curve with a large enough effect, not every such curve was filed as active; inconclusive means small, poorly fitted or top-dose-only effect, or another doubt; inactive means no such curve, though single readings can be large or run the other way
# Tau fluor cs = Counterscreen qHTS for Inhibitors of Tau Fibril Formation, Fluorescence Polarization; tau K18 P301L (four-repeat tau fragment) Alexa594 fluorescence, heparin fibrillization; Potency, µM (doses to about 57.7 µM); hit rate 0.93% among 280,000; AID 1463, 2008; further: nearly all actives have a fitted effect of over 55% in size
#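 Human K18 P301L tau (15 uM unlabeled plus 0.24 uM Alexa 594-labeled, final) in 100 mM sodium acetate pH 7 was mixed with compound and 20 uM heparin and incubated 6 hr at 37 C.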
# HPGD block = qHTS Assay for Inhibitors of HPGD (15-Hydroxyprostaglandin Dehydrogenase); purified HPGD, NADH fluorescence kinetic, PGE2 substrate; Potency, µM, most hits filed as inhibitors; hit rate 4.3% among 150,000; AID 894, 2007; active means well fitted inhibition curve with a large enough effect, not every such curve was filed as active; inconclusive means small, poorly fitted or top-dose-only effect, or another doubt; inactive means no such curve, though single readings can be large or run the other way
# Target sequence (P15428 whole entry, looked up): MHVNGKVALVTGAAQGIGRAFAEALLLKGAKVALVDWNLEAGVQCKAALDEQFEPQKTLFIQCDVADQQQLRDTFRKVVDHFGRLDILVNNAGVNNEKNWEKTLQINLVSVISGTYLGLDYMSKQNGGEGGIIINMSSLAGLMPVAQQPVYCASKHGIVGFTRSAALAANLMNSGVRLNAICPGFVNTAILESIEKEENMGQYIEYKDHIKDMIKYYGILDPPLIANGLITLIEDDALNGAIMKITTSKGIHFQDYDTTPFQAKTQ
#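 NADH formation kinetics: reaction with 30 uM PGE2 and 1 mM NAD+ (final), 20 nM enzyme, Tris-HCl pH 8 with Tween 20, after 15 min compound preincubation at room temperature. Fluorescence change, last versus first of five reads.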
# Numbers stand for hits; 0 = inactive; ? = inconclusive; - = no result given; [ ] = remark or other dose. Unless noted, the call rests on the fitted dose curve; in most records, active means well fitted curve in the direction sought with a large enough effect; inconclusive means small, poorly fitted or top-dose-only effect, or another doubt; inactive means no such curve, though single readings can be large; an effect the other way counts as inactive or inconclusive.
SMILES,Tau fibril ThT,Tau FP inhib,KDM4E inh,ALDH1A1 inh,Tau fluor cs,HPGD block
COC(=O)C(Cc1ccc(O)cc1)NC(=O)c1ccccc1 (stereo unspecified),0,0,0,0,0,0
COc1ccc(/C=N/Nc2nccnc2Cl)c(OC)c1,?,0,0,0,0,-
O=C(/C(=C/O)N=Nc1cccc(C(F)(F)F)c1)c1ccccc1,?,0,0,7.5µM,0,-
COc1cc(/C=C2/C(=O)NN(c3cccc(C)c3)C2=O)cc([N+](=O)[O-])c1O,14.1µM,0,?,?,0,-
Cn1cc(CN(CCCN2CCOCC2)C(=S)Nc2cccc(Cl)c2)c2ccccc21,0,0,0,0,?,0
Cc1ccc(NS(=O)(=O)c2ccc(Cl)c(NC(=S)NC(=O)C3CCCCC3)c2)cc1Cl,0,?,0,?,?,0
O=C(O)c1cc([N+](=O)[O-])ccc1NCc1ccccc1,?,0,0,0,0,-
Brc1ccc2[nH]c3nc(SCCN4CCOCC4)nnc3c2c1,0,0,0,?,0,-
Cc1cccc([C@@H]2CN(C)CCc3c2cc(O)c(O)c3Cl)c1,0,0,14µM,0,0,0
Cc1[nH]c2ccccc2c1N=Nc1cccc(C(=O)O)c1,7.94µM,0,0,0,0,0
CC(=O)c1c(C)oc2ccc(N(C(=O)Oc3ccccc3)S(=O)(=O)c3ccc(C(C)(C)C)cc3)cc12,0,0,-,-,0,-
O=C(NNC(=O)c1oc2ccccc2c1-n1cccc1)c1ccco1,0,0,0,?,0,-
Cc1cc2oc(=O)cc(-c3ccccc3)c2c(C)c1-c1cccc(N)c1,0,0,-,25.1µM,0,0
CN1Cc2c(N)cccc2C(c2ccccc2)C1 (stereo unspecified),0,0,0,0,0,0
Cc1nc2cncnc2n(-c2ccccc2)c1=O,-,-,-,?,-,0
O=C(Cn1ncc2c([nH]c3ccccc32)c1=O)Nc1cccc(C(F)(F)F)c1,0,?,-,-,0,-
c1ccc(CNc2ncnc3nc[nH]c23)cc1,0,0,0,0,0,0
Cc1[nH]c(=O)c(C(=O)/C=C/c2ccccc2F)c2c1CCCC2,0,0,0,0,0,0
COc1ccc(-c2csc(NC(=O)COC(=O)C3=COCCO3)n2)cc1,0,0,0,0,0,-
COc1ccc2nc(N=Nc3ccc(N(C)C)cc3)sc2c1,0.89µM,0,0,0,?,0
Cn1cnnc1SCC(=O)Nc1ccc2nc(SCc3ccccc3F)sc2c1,0,?,0,12.6µM,?,0
O=C(Nc1csc([N+](=O)[O-])c1)Nc1ccccc1Cl,-,0,0,-,25.1µM[quencher],-
COc1ccc(-c2[nH]ncc2CN2CCC(c3ccncc3)CC2)cc1F,0,0,0,-,0,-
O=C(O)c1ccccc1Nc1cccc(OCc2ccc3ccccc3n2)c1,14.1µM,0,0,?,8.91µM[quencher],0
Oc1ccc(Cl)c2cccnc12,?,0,?,0,0,0
Cc1nc2ccn(Cc3cccs3)c(=O)c2cc1C(=O)N1CCN(c2ccccc2)CC1,0,0,-,-,0,-
O=S(=O)(c1cccs1)N1CCN(CC(O)COC2CCCc3ccccc32)CC1 (stereo unspecified),0,0,0,?,0,0
S=C(Nc1ccccn1)c1ccccn1,?,0,13µM,3.5µM,0,8.9µM
CC(OC(=O)Cc1n[nH]c(=O)c2ccccc12)C(=O)Nc1cccc([N+](=O)[O-])c1 (stereo unspecified),0,0,0,0,0,-

# Screens from PubChem.
